PubChem BioAssay AID1423 (NMMLSC, 2008)
Among all 220,000 compounds or so, about 750 (0.34%) were called active. Cut-off read from the data, not from the text of the source: active = response below about 60% or above about 140%; inactive = in between. The list comes from a sample in which actives are over-represented; it also holds similar structures and randomly drawn compounds.

Molecular target: Guanine nucleotide-binding protein G(o) subunit alpha (Homo sapiens) (UniProt P09471)
Test: compounds changing RGS8 association with Galphao – biochemical, multiplexed bead flow cytometry, primary screen (AID 1423);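 note: Galphao activated as the GDP aluminium fluoride complex binding bead-coupled RGS8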
Conditions: at 10 µM, actives lie on both sides

Sequence of Guanine nucleotide-binding protein G(o) subunit alpha (Homo sapiens) (P09471 whole entry, looked up): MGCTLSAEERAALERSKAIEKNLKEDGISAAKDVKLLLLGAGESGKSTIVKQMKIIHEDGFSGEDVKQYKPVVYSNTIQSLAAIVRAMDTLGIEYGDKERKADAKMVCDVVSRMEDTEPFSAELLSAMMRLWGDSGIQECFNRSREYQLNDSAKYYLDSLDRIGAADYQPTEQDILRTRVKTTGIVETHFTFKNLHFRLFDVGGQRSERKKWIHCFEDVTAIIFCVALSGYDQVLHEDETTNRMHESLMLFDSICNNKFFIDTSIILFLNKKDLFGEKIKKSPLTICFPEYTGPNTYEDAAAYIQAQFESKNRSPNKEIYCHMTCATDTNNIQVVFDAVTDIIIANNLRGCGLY

Response (percent of control binding), active:
CN1CCN(C(CNS(=O)(=O)c2cccs2)c2cccnc2)CC1 (stereo not given) 10.6%
O=C1CCC(=O)N(O)CCCCCNC(=O)CCC(=O)N(O)CCCCCNC(=O)CCC(=O)N(O)CCCCCN1 55.9%
O=C(CN1CCOCC1)Nc1ccccc1 145% [activator]
CCN(CC)CCOc1ccc2c(c1)C(=NNC(=O)c1ccccn1)c1cc(OCCN(CC)CC)ccc1-2 154% [activator]
COc1cc(C2/C(=C(\O)c3ccc4c(c3)CC(C)O4)C(=O)C(=O)N2Cc2ccco2)ccc1O (stereo not given) 12.8%
Cc1cc(C)cc(N(CC(=O)Nc2c(C)n(C)n(-c3ccccc3)c2=O)S(C)(=O)=O)c1 1.54%
CCCC(=O)n1nc(-c2ccccc2)nc1N 20.9%
CC(C)Cc1nc(Nc2ccc(S(=O)(=O)N3CCCC3)cc2)c2nnn(Cc3ccccc3)c2n1 141% [activator]
COc1cccc(C(=O)NCCSc2ccc(Br)cc2)c1 20.7%
O=[N+]([O-])C(=c1ccc2c(c1)N1C3=C(CCCC3)CC3CCCCC31N=2)[N+](=O)[O-] (stereo not given) 43.8%
COc1ccccc1-n1c(-c2cc(-c3ccco3)[nH]n2)n[nH]c1=S 6.3%

Response (percent of control binding), inactive:
Nc1nnn(CC(=O)N/N=C/c2ccccc2)n1 99.3%
CC(C)(C)C(=O)NNC(=O)c1ccc(Oc2cc(Cl)cc(Cl)c2)o1 104%
O=C(COC(=O)CC1CC2CCC1C2)NC(=O)NC1CCCC1 (stereo not given) 102%
CCSc1nc(C)c(CCOc2cccc(C)c2)c(=O)[nH]1 101%
Cc1ccc(S(=O)(=O)N2CCN(C(=O)COC(=O)c3c(C)noc3C)CC2)c(C)c1 103%
O=[N+]([O-])c1ccccc1Nc1ccc(O)cc1 102%
NS(=O)(=O)c1ccc(CCNC(=O)CCCn2c(SCC(=O)N3CCCC3)nc3ccsc3c2=O)cc1 103%
CCc1cc(C(=O)c2ccc(OC)cc2)c(NC(=O)CN2CCN(C)CC2)s1 107%
C=C(C)CNC(=S)/N=c1\scc(C)n1CC 98.7%
CC(NC(=O)CCC(=O)N1CCN(S(=O)(=O)c2ccc(Cl)cc2)CC1)c1ccccc1 (stereo not given) 101%
Cc1ccccc1/[N+]([O-])=C/c1ccncc1 100%
COc1ccc(-c2nc3cnccn3c2NC(C)(C)CC(C)(C)C)cc1O 98.8%
S=C1NC(c2ccccc2)=NCN1c1ccc(Br)cc1 106%
O=C(COC(=O)c1ccc[nH]c1=O)Nc1ccc2c(c1)OC(F)(F)O2 104%
COc1ccc(-c2onc(C)c2-c2ccc3c(c2)OCCO3)c(O)c1 101%
CC1(C)C2CC=C(/C=N/NC(=O)c3ccc(Cl)cc3)C1C2 (stereo not given) 105%
Cc1cccc(C)c1OCC(O)CN1CCCCC1 (stereo not given) 99.3%
CCOC(=O)N1CCN(C(=O)COc2ccc(Cl)cc2C)CC1 101%
N#Cc1nc(-c2ccc(OCc3ccccc3)cc2)oc1NCCCN1CCOCC1 99.9%
Cc1ccc(NC(=O)CNCc2ccccn2)cc1S(=O)(=O)N(C)C 97.7%
O=C(CSc1nc2ccc(Nc3nc(N4CCOCC4)nc(N4CCOCC4)n3)cc2s1)NCc1ccco1 98.3%
CCOC(=O)CNc1nc2ccccc2n2c(C)nnc12 99.9%
Cc1cc(=O)oc2cc(OCCC[n+]3ccccc3)ccc12 101%
C=CCOC(=O)C1=C(C)N=C2SCCC(=O)N2C1/C=C/c1ccccc1OC (stereo not given) 92.4%
CC(OC(=O)c1ccc2ccccc2n1)C(=O)c1ccccc1 (stereo not given) 103%
O=C(CN1CCOCC1)Nc1c(Cl)cc(Cl)cc1Cl 96%
NC(=O)C1(N2CCCCC2)CCN(C(=S)Nc2ccc(Cl)cc2)CC1 129%
CCOc1ccccc1NC(=O)CCN1CCN(S(=O)(=O)c2ccc(OC)cc2)CC1 99.6%
CCOc1cc(NC(=O)c2ccccn2)c(OCC)cc1NC(=O)c1ccc(OC)cc1 103%
CC(=O)c1ccc(N=C2SCCCN2C(=O)C2CCCCC2)cc1 95.4%
Cc1ccc(N2C(=O)C(Cc3ccccc3)NC2=S)cc1 (stereo not given) 102%
Cc1ccc(NCc2n[nH]c(=S)n2-c2ccccc2)cc1Cl 99.7%
CC(=O)c1cccc(-n2nnnc2SCC(=O)NNC(=O)C2CCCCC2)c1 91.2%
S=c1[nH]nc(CSCc2ccc(Cl)cc2Cl)n1-c1ccccc1 92.7%
CC1=CC2=NC(=O)/C(=C/c3coc4ccccc4c3=O)C(=N)N2O1 108%
O=C(O)c1ccc2c3c(cccc13)C(=O)N(OS(=O)(=O)c1ccccc1)C2=O 98.5%
CCOC(=O)C1C(c2ccc(Cl)cc2)NC(=S)NC1(O)C(F)(F)F (stereo not given) 102%
CCn1c(CNS(=O)(=O)c2ccc(Cl)cc2)n[nH]c1=S 100%
COC(=O)C1=C(C)N(c2ccc(C)cc2)/C(=C/c2ccc(O)cc2)C1=O 99.9%
CS(=O)(=O)N(Cc1ccccc1)c1ccc(C(=O)NN=C2CCCCCC2)cc1 103%
CN1CCN(S(=O)(=O)c2ccc(N3CCN(S(=O)(=O)c4cccs4)CC3)nc2)CC1 100%
O=C(CSc1ccccc1)Nc1ccc(C(=O)Nc2cccc(O)c2)cc1 109%
Clc1ccc2nc(-c3ccccc3)nc(C(Cl)Cl)c2c1 94.2%
O=C(NCCCN1CCOCC1)c1ccccc1NS(=O)(=O)c1ccc(Br)cc1 99.3%
O=C(O)/C=C/c1ccc(OCCCF)cc1 98%
O=C(CN1CCOCC1)Nc1ccc(NC(=O)CN2CCOCC2)c(Cl)c1 100%
COc1cc(/C=C(/NC(=O)c2ccc(Cl)cc2Cl)C(=O)O)cc(OC)c1OC 75.5%
OC(c1ccccc1)c1nccn1Cc1ccccc1 (stereo not given) 97.5%
O=C(NNc1c2ccccc2nc2ccccc12)c1cc2ccccc2cc1O 98.1%
